Source: PubChem
HIV RNase H inh-1 = blocks HIV-1 RNase H cleavage of RNA/DNA duplex. P04585. RT-RNase H RNA/DNA duplex cleavage, fluorescence. inhibition, % at 10 µM. hit rate 1.9% among 65,000; in the data active = inhibition above about 50%
HIV RNase H inh-2 = confirmation of HIV-1 reverse transcriptase RNase H inhibitors | shares compounds with HIV RNase H inh-1 | Recombinant RT RNase H, fluorescent RNA/DNA duplex cleavage | inhibition, % at 10 µM | hit rate 39% among 1,000 | AID 651; in the data active = inhibition above about 48%; inconclusive = no clear call, values can overlap the other calls
Starred values were filed as active, the others as inactive. This is one part of a sample in which hits are shown more often than they occur.

Cc1cccc(NC(=O)c2ccccc2Br)n1 was read as HIV RNase H inh-1 63* and HIV RNase H inh-2 20.
For Cc1cc(C(=O)OCC(=O)N2c3ccccc3CC2C)c(C)o1 (configuration not stated) the results were HIV RNase H inh-1 -17.
Cc1cccc(NC(=O)c2cc(-c3ccco3)nc3ccccc23)n1 was read as HIV RNase H inh-1 24.
For COC(=O)CSC1=C(C#N)C(c2ccccc2)CC(=O)N1 (configuration not stated) the results were HIV RNase H inh-1 -3.
CCC(C)Sc1nc2c(c(=O)[nH]c(=O)n2C)n1Cc1ccccc1Cl (configuration not stated) was read as HIV RNase H inh-1 32.
COc1cccc(N2CC(C(=O)Nc3ccc(C(=O)OC(C)C)cc3)CC2=O)c1 (configuration not stated) was read as HIV RNase H inh-1 6.
`Cn1ccnc1P(=S)(c1nccn1C)c1nccn1C` gave HIV RNase H inh-1 -6.
c1ccc(Cn2c(CNc3nc4ccccc4n3CCN3CCOCC3)nc3ccccc32)cc1 was read as HIV RNase H inh-1 -4.
For NC1=NC(c2ccc(Cl)cc2)n2c(nc3ccccc32)N1 (configuration not stated) the results were HIV RNase H inh-1 -7.
Screening Cc1ccc(-n2nc(C)c3c2NC(=O)CSC3c2ccc3c(c2)OCO3)cc1 (configuration not stated) returned HIV RNase H inh-1 60* and HIV RNase H inh-2 64*.
For c1ccc(-c2cc(-c3nn4c(-c5ccco5)nnc4s3)c3ccccc3n2)cc1 the results were HIV RNase H inh-1 75* and HIV RNase H inh-2 26.
Screening CCOC(=O)c1c(C)oc(/N=C/c2ccccc2O)c1C#N returned HIV RNase H inh-1 -10.
CCCOc1cccc(NC(=O)c2cc(C)oc2C)c1 was read as HIV RNase H inh-1 -32.
Screening Cc1ccc(-c2nnn(CC(=O)NCc3ccccc3)n2)c(-n2cnnn2)c1 returned HIV RNase H inh-1 -4.
CCCn1c(C)nc2c(c1=O)c1nc3ccccc3nc1n2-c1ccc2c(c1)OCCO2 was read as HIV RNase H inh-1 13.
Screening Oc1c(C(c2cccc(F)c2)N2CCN(Cc3ccccc3)CC2)sc2ncnn12 (configuration not stated) returned HIV RNase H inh-1 -1.
COC(=O)c1ccc2c(=O)[nH]c(CN3c4ccccc4CC3C)nc2c1 (configuration not stated) was read as HIV RNase H inh-1 63* and HIV RNase H inh-2 61*.
For Cc1ccc(CNC(=O)C2CCCCC2C(=O)O)cc1 (configuration not stated) the results were HIV RNase H inh-1 -13.
Screening COc1cc(OC)c(C2CC(=O)N3CN(c4ccccc4)CSC3=C2C#N)cc1OC (configuration not stated) returned HIV RNase H inh-1 33.
CC1CCCN(S(=O)(=O)c2ccc(NC(=O)Cn3nnc(-c4ccccc4F)n3)cc2)C1 (configuration not stated) was read as HIV RNase H inh-1 11.
`Cc1c(Cl)cccc1NC(=O)NC1CCCCC1` gave HIV RNase H inh-1 20.
COc1ccc(Cc2nn3c(Cn4nnc5ccccc54)nnc3s2)cc1 was read as HIV RNase H inh-1 6.
Screening CC(C(=O)NCc1cccnc1)N1C(=O)c2ccccc2C1=O (configuration not stated) returned HIV RNase H inh-1 -9.
For COc1ccccc1NC(=O)C1=C(C)NC(SCC(=O)c2ccc(C)cc2)=C(C#N)C1c1ccco1 (configuration not stated) the results were HIV RNase H inh-1 59* and HIV RNase H inh-2 39.
COc1ccccc1N1CSC2=C(C#N)C(c3ccc(SC)cc3)CC(=O)N2C1 (configuration not stated) was read as HIV RNase H inh-1 81* and HIV RNase H inh-2 55*.
Cc1ccc(C2CC(=O)NC(SCCC(C)C)=C2C#N)cc1 (configuration not stated) was read as HIV RNase H inh-1 65* and HIV RNase H inh-2 10.
Screening COc1ccc(C(=S)N(C)C)cc1OC returned HIV RNase H inh-1 87* and HIV RNase H inh-2 58*.
CCOC(=O)c1cnn(-c2nc(C)nc3sc4c(c23)CCC4)c1N was read as HIV RNase H inh-1 -7.
CCC(=O)N(Cc1cc2cc(OC)ccc2[nH]c1=O)c1cccc(C)c1 was read as HIV RNase H inh-1 -5.
For COc1cc2[nH]c(=O)n(CCC(=O)NCc3cccnc3)c(=O)c2cc1OC the results were HIV RNase H inh-1 -2.
CCOc1cc(C(=O)N2CCN(c3ccccc3)CC2)cc(OCC)c1OCC was read as HIV RNase H inh-1 1.
COC(=O)c1sc(NC(=O)c2cnccn2)c(C(=O)OC)c1C was read as HIV RNase H inh-1 6.
For CCn1c(SCC(=O)Nc2cc(C)on2)nc2sc3c(c2c1=O)CCCC3 the results were HIV RNase H inh-1 39.
`CC1CCN(C(=O)CSc2nnc(CN3CCOCC3)n2-c2ccccc2)CC1` gave HIV RNase H inh-1 -5.
For CCOc1cccc(C=Nc2cc(C)cc(C)c2O)c1O the results were HIV RNase H inh-1 91* and HIV RNase H inh-2 74*.
Screening CCOC(=O)c1cnc(SCC(=O)NCc2cccs2)nc1N returned HIV RNase H inh-1 -12.
`CCOc1cccc2cc(-c3csc(NC(=O)CCC(=O)N4CCN(C)CC4)n3)c(=O)oc12` gave HIV RNase H inh-1 -2.
`COc1ccc(-n2c(/C=C(\C)O)nc(=O)c3c(C)cc(C)nc32)cc1` gave HIV RNase H inh-1 -78.
`CSc1nnc(-c2ccco2)c(-c2ccco2)n1` gave HIV RNase H inh-1 77* and HIV RNase H inh-2 43.
COc1ccc(CCNC(=O)CCn2c(SCC#N)nc3ccccc3c2=O)cc1OC was read as HIV RNase H inh-1 -11.
`O=C(Cc1ccccc1)N1CCN(C/C=C/c2ccccc2)CC1` gave HIV RNase H inh-1 -82.
For Nc1c(C(=O)NCCN2CCOCC2)c2nc3ccccc3nc2n1-c1cccc(F)c1 the results were HIV RNase H inh-1 -14.
`CC(C)c1ccc(C2CC(=O)N3CN(C)CSC3=C2C#N)cc1` (configuration not stated) gave HIV RNase H inh-1 73* and HIV RNase H inh-2 65*.
Screening Cc1cc(=O)[nH]c(/N=C(/NC(=O)c2ccccc2)Nc2ccc3c(c2)OCCO3)n1 returned HIV RNase H inh-1 48.
O=C(CC1CCS(=O)(=O)C1)Nc1ccc[nH]c1=O (configuration not stated) was read as HIV RNase H inh-1 -5.
`Cc1cc(-c2nn3c(-c4ccccc4)nnc3s2)c2ccccc2n1` gave HIV RNase H inh-1 82* and HIV RNase H inh-2 63*.
Screening O=c1[nH]c2c(s1)C(c1ccco1)C1C3CCC(C3)C1S2 (configuration not stated) returned HIV RNase H inh-1 -19.
CCCCn1c(SCC(=O)c2ccccc2)nc2c1c(=O)[nH]c(=O)n2C was read as HIV RNase H inh-1 12.
Screening CN(C)/C=C1\C(=O)c2ccc(N(C)C)nc2CC1c1ccccc1 (configuration not stated) returned HIV RNase H inh-1 22.
Screening N#Cc1c(NC(=O)CSc2nc(N)cc(=O)[nH]2)sc2c1CCCCCC2 returned HIV RNase H inh-1 -20.
Screening N#Cc1c(NC(=O)Cn2c(=O)oc3ccccc32)oc(-c2ccccc2)c1-c1ccccc1 returned HIV RNase H inh-1 -12.
`CCn1c(=NC(=O)c2ccc(S(=O)(=O)N3CCOCC3)cc2)sc2cccc(OC)c21` gave HIV RNase H inh-1 -3.
`Cc1ccc(S(=O)(=O)Nn2c(C)ccc2C)cc1` gave HIV RNase H inh-1 20.
